Measured values from PubChem BioAssay AID1159580 (chemical genetic matrix, 2015).
Hit rate of the full screen: of about 5,500 compounds, about 2,000 (36%) were called active. Roughly 18% stayed inconclusive and do not appear here. Rule as the data show it: active = normalized growth mostly below about 0.91 (no sharp cut-off); inconclusive = no clear call, values can overlap the other calls; inactive = mostly above about 0.92. Some of the results follow.

Experiment: chemical genetic growth profiling, strain panel (AID 1159580);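 also: tested at 20 µM; growth read once vehicle control cultures reached saturation at 30 °C; 1 = growth at the plate median or of vehicle wells; lower values mean less growth of the strain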
Conditions: S. cerevisiae deletion strains, growth OD

Measured: normalized growth

C=CCn1c(=O)c2c(nc(-c3ccc(S(=O)(=O)O)cc3)n2C)n(C)c1=O
inactive: locus YAL013W, strain DEP1, hits give low values 0.982 | locus YAL040C, strain CLN3, hits give low values 0.965 | locus YCL061C, strain MRC1 (second series), hits give low values 0.985 | locus YDR363W, strain ESC2, hits give low values 1.07 | locus YER002W, strain NOP16, hits give low values 1.01 | locus YGR078C, strain PAC10, hits give low values 0.997 | locus YNL153C, strain GIM3, hits give low values 1.01 | locus YNL175C, strain NOP13, hits give low values 1 | locus YNL197C, strain WHI3, hits give low values 0.987 | locus YNL224C, strain SQS1, hits give low values 0.99 | locus YOR083W, strain WHI5 (second series), hits give low values 1.03 | locus YPL241C, strain CIN2, hits give low values 0.979
